This is a sample that favours compounds with a hit; in the whole collection about 7.5% have one here.
FLuc counter = inhibits or activates purified firefly luciferase, miR-21 counter-screen; P08659; purified FLuc, Km substrates, luminescence inhibition; Potency, µM (titrated, usually from 57.5 µM), for the others: at the highest dose activity change, negative = inhibition, hits mostly inhibitors; hit rate 6.9% among 360,000;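 further: plate controls were vehicle for no effect and reference inhibitor for full effect; nearly all actives have a fitted effect of over 55% in size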
Target sequence (P08659 whole entry, looked up): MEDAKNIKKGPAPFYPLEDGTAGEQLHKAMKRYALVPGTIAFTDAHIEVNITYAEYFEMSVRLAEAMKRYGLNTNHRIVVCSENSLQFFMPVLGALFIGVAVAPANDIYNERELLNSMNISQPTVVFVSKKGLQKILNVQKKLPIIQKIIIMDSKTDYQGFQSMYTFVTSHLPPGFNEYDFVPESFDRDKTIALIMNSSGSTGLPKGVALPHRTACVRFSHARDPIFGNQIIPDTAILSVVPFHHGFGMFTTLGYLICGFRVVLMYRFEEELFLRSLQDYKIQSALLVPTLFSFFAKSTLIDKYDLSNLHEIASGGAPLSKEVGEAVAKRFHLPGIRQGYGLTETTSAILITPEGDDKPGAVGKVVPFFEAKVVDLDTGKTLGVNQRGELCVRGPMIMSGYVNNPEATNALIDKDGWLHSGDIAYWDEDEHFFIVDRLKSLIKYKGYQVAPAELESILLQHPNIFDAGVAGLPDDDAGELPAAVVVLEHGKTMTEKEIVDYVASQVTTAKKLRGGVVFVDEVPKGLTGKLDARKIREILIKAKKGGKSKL
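Purified P. pyralis luciferase (10nM final) with 10uM D-luciferin and 10uM ATP (Km levels) in 50mM Tris acetate pH 7.5, 10mM Mg acetate, 0.01% Tween-20, 0.05% BSA; qHTS 6-point titration, ~60 µM downward; luminescence read.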
SMN2 splice enh = SMN2 splice variant enhancement. HEK293 SMN2-luciferase splicing reporter, luminescence, 30-36 h. Potency, µM (doses to about 46.1 µM), for the others: at the top dose activity change, positive = activation, usual class: activators. hit rate 2.8% among 210,000; further: % of control where 0% means no effect; nearly all actives have a fitted effect of over 55% in size
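qHTS luciferase splicing reporter: luminescence rises when SMN2 exon 7 is included in transfected HEK293 cells. Compound exposure lasted 30-36 h at 37C, with 4.5 mM final sodium butyrate as control, followed by a ONE-Glo read.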
Luc counter = counter-screen: inhibitors of Kinase-Glo firefly luciferase; AID 1379; hit rate 0.28% among 200,000; Kinase-Glo luciferase, ATP luminescence, 8 min; Potency, µM (top dose mostly 38.3 µM), for the others: at the highest dose activity change, negative = inhibition, hits mostly inhibitors; further: on the % scale 0 is the no-effect control and ±100 the full control effect; nearly all actives have a fitted effect of over 60% in size
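Compounds were added to a substrate mix at pH 7.2 (50 mM imidazole, 10 uM ATP, within the enzyme's linear range), followed by Kinase-Glo detection reagent; luminescence was measured after 8 minutes at ambient temperature.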
Rab9 promoter act = Rab9 promoter activation; Huh7 Rab9 promoter-luciferase reporter, luminescence, 24 h; Potency, µM (highest dose often 9.22 µM), inactives show top-dose activation, negative = inhibition, hits mostly activators; hit rate 2.8% among 320,000; AID 485297; further: % of control where 0% means no effect; nearly all actives have a fitted effect of over 60% in size
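Luciferase signal after 10 min detection reagent at ambient indicates Rab9 promoter upregulation; stably transfected Huh7 cells were treated 24 h with compound in DMSO at 37 °C, 5% CO2.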
NPC1 promoter act = NPC1 promoter activation. hit rate 2.4% among 320,000. Potency, µM (doses to about 9.22 µM), for the others: at the highest dose activation, hits mostly activators. Huh7 NPC1 promoter luciferase reporter, 24 h; further: % of control where 0% means no effect; nearly all actives have a fitted effect of over 60% in size
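Compounds in DMSO were transferred onto Huh7 NPC1-luciferase reporter cells pre-incubated 2 h; after 24 h at 37 °C, Amplite reagent was dispensed and luminescence recorded 10 min later.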
ELG1 genotox = inducers of genotoxicity in HEK293T ELG1-luciferase cells. HEK293T ELG1-luciferase reporter, luminescence, 16 h. Potency, µM (series often up to 46 µM), for the others: top-dose activity change, positive = activation, usual class: activators. hit rate 1.3% among 330,000. AID 504466; further: % of control where 0% means no effect; nearly all actives have a fitted effect of over 60% in size
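Cells (2,000/well) expressing the ELG1-luciferase fusion are dosed by pin tool and kept 16 hr at 37 °C, 5% CO2. Signal comes from ONE-Glo luciferase reagent after 30 min at room temperature.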
An asterisk follows results filed as active; [ ] = remark or other dose. The call rests on the fitted dose curve; in most records, active means well fitted curve in the direction sought with a large enough effect; inconclusive means small, poorly fitted or top-dose-only effect, or another doubt; inactive means no such curve, though single readings can be large; an effect the other way counts as inactive or inconclusive. Potency means the concentration at half of the fitted maximal effect.

Screening Cc1ccccc1NC(=O)c1c(C)oc2ccc(O)c(CN3CCCC(C)C3)c12 (stereo unspecified) returned FLuc counter -2% and SMN2 splice enh -10%.
For CCOc1ccc(NC(=O)c2cc3ccccc3cc2O)cc1 the results were FLuc counter 0.76µM*, Rab9 promoter act 2.8µM*, NPC1 promoter act inconclusive and ELG1 genotox inconclusive.
For Clc1ccc(Cn2nc(-c3ccccc3)nc2-c2ccccc2)cc1 the results were FLuc counter 15µM*, SMN2 splice enh inconclusive, Luc counter -5%, Rab9 promoter act 23%, NPC1 promoter act 22% and ELG1 genotox 11%.
For CC1(C)NC(=O)N(c2ccc([N+](=O)[O-])c(C(F)(F)F)c2)C1=O the results were FLuc counter 1%, SMN2 splice enh -64%, Luc counter -8%, Rab9 promoter act -30%[46.1 µM], NPC1 promoter act -14%[46.1 µM] and ELG1 genotox inconclusive.
`O=C(CSc1n[nH]c(=O)n1Cc1ccco1)c1ccc2c(c1)OCCO2` gave FLuc counter 15µM*, Rab9 promoter act inconclusive, NPC1 promoter act 29% and ELG1 genotox inconclusive.
O=c1c2ccccc2ncn1CCCOc1ccccc1[N+](=O)[O-] was read as FLuc counter 15µM*, Rab9 promoter act 3.5µM*, NPC1 promoter act 4µM* and ELG1 genotox inconclusive.
For CCc1sc(C(=O)Nc2ncccc2O)cc1C the results were FLuc counter 6µM*, Rab9 promoter act 2.2µM*, NPC1 promoter act 1.6µM* and ELG1 genotox inconclusive.
`COc1ccccc1-c1coc2cc(O)cc(O)c2c1=O` gave FLuc counter 21µM*, SMN2 splice enh 25%, Luc counter -3%, Rab9 promoter act inconclusive, NPC1 promoter act 21% and ELG1 genotox 16µM*.
`CCCn1nc(NC(=O)c2cccs2)c2cc3cccc(C)c3nc21` gave FLuc counter inconclusive, Rab9 promoter act 1%, NPC1 promoter act -7% and ELG1 genotox -15%.
`Cc1c(N=Cc2ccco2)c(=O)n(-c2ccccc2)n1C` gave FLuc counter -2%, SMN2 splice enh -3%, Luc counter -1%, Rab9 promoter act -5%, NPC1 promoter act 2% and ELG1 genotox 1%.
Screening CCc1cccc(NC(=O)CCc2c(C)nn(-c3ccc(N4CCCCC4)nn3)c2C)c1 returned FLuc counter 11µM*, Rab9 promoter act inconclusive, NPC1 promoter act 24% and ELG1 genotox 14%.
COc1ccc(N/C=C\C(=O)c2ccc3c(c2)OCO3)cc1OC was read as FLuc counter 1.7µM*, SMN2 splice enh 21%, Luc counter -4%, Rab9 promoter act 25%, NPC1 promoter act 27% and ELG1 genotox inconclusive.
CCc1ccc(-n2c(=O)c3sc4ccccc4c3n(Cc3cccc(F)c3)c2=O)cc1 was read as FLuc counter -1% and SMN2 splice enh -5%.
Screening CCc1cc2c(-c3ccccc3)cc(=O)oc2c2c1OCN(Cc1ccc(F)cc1)C2 returned FLuc counter -14% and SMN2 splice enh -2%.
Cc1cc(C)n(-c2nc(C)c(C)c(=O)n2CC(=O)Nc2cccc([N+](=O)[O-])c2)n1 was read as FLuc counter -11%.
For CC(=O)N/C(=C/c1ccc(OS(=O)(=O)c2ccc(C)cc2)cc1)C(=O)NCCCO the results were FLuc counter 0%, Rab9 promoter act -5%, NPC1 promoter act -2% and ELG1 genotox 0%.
Cc1ccc2nc(CSc3nc(C)cc(C)c3C#N)[nH]c2c1 was read as FLuc counter 3.4µM*, SMN2 splice enh 4.5µM*, Luc counter -1%, Rab9 promoter act inconclusive, NPC1 promoter act 12% and ELG1 genotox inconclusive.
`O=C(Nc1ccc2c(c1)OCO2)C1CCCN1C(=O)Nc1ccccc1` (stereo unspecified) gave FLuc counter 1%, Rab9 promoter act 10%, NPC1 promoter act 4% and ELG1 genotox 3%.
C/C(=N\Nc1nc2ccccc2[nH]1)c1cc2ccccc2o1 was read as FLuc counter 2.4µM*, SMN2 splice enh 13µM*, Luc counter -24%, Rab9 promoter act inconclusive, NPC1 promoter act 16% and ELG1 genotox inconclusive.
For O=C(CN1C(=O)NC2(CCCCCC2)C1=O)NCc1ccccc1Cl the results were ELG1 genotox 1%.
Screening Cn1c(C(=O)NCc2cccc(F)c2)cc2cc(S(=O)(=O)N3CCCCC3)ccc21 returned FLuc counter 1%.
For CCOc1ccccc1NC(=O)c1nnn(CC(=O)Nc2ccccc2CC)c1N the results were FLuc counter -1% and SMN2 splice enh -2%.
Cc1nnc2sc(-c3ccc(N(C)C)cc3)nn2c1=O was read as FLuc counter 7.6µM*, Rab9 promoter act inconclusive, NPC1 promoter act 3.2µM* and ELG1 genotox 16µM*.
For COc1ccc(C2Nc3ccccc3C(=O)N2c2ccc(C)cc2)cc1Cn1nnc2ccccc21 (stereo unspecified) the results were FLuc counter -10%, Rab9 promoter act inconclusive, NPC1 promoter act inconclusive and ELG1 genotox inconclusive.
For COc1cc(CN(C(=O)c2ccc(C)cc2)c2ccccn2)cc(OC)c1OC the results were FLuc counter 6%.
For COc1cc(C(=O)Nc2ccc3c(c2)OCCO3)ccc1OC(C)C the results were FLuc counter 7.6µM*, SMN2 splice enh 11µM*, Luc counter -11%, Rab9 promoter act 3.2µM*, NPC1 promoter act inconclusive and ELG1 genotox inconclusive.
`COc1ccc(-n2c(/C=C/c3ccccc3F)nc3cc(OC)c(OC)cc3c2=O)cc1Cl` gave FLuc counter 1%.
Screening Cc1ccc(-c2nc(C(Cl)Cl)c3ccccc3n2)cc1 returned FLuc counter 13µM*, Rab9 promoter act -41%, NPC1 promoter act -37% and ELG1 genotox 18%.
Screening CN1/C(=C\C=C2/SC(=S)N(CC(=O)O)C2=O)C(C)(C)c2ccccc21 returned FLuc counter 17µM*, SMN2 splice enh -22%, Luc counter -16%, Rab9 promoter act 1%, NPC1 promoter act -6% and ELG1 genotox -5%.
For CC(C)c1ccc(OC(=O)c2cc(-c3ccc(Cl)cc3)on2)cc1 the results were FLuc counter -5%.
Screening O=C(CCn1c(=O)oc2ccccc21)Nc1ccc2c(c1)OCCO2 returned FLuc counter 19µM*, Rab9 promoter act inconclusive, NPC1 promoter act inconclusive and ELG1 genotox inconclusive.
For O=C(NCCc1c[nH]c2ccccc12)c1ccc2c(c1)OCO2 the results were FLuc counter 6.7µM*, Rab9 promoter act 1.3µM*, NPC1 promoter act 1.1µM* and ELG1 genotox inconclusive.

Screening data deposited in PubChem BioAssay by National Center for Advancing Translational Sciences (NCATS).
